Measurements from PubChem BioAssay (EPA / NIEHS).
Results filed as inconclusive are left out. Active and inactive are the calls of the source. How the source made its calls, unless noted: active means hit-call score of the fitted dose curve at least 0.9, where 1 is the maximum; inactive means score below 0.9.

Legend:
[1] = ATG_BRE_CIS: Attagene CIS-FACTORIAL HepG2 Assay for human Bone Morphogenetic Protein (BMP) Response Element (BRE) (AID 2282933); conditions: HepG2 BMP response element reporter, Attagene transcription factor profiling; actives raise or lower the signal
Outline: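 Read-out: reporter mRNA induction quantified by RT-PCR and capillary electrophoresis after 24 h chemical exposure of transfected HepG2 cells. Endogenous factor activity on the BMP response element; gain or loss fitted against DMSO baseline.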

[2] = ATG_E_Box_CIS: Attagene CIS-FACTORIAL HepG2 Assay for human Enhancer Box (E-box) (AID 2282936); conditions: HepG2 E-box cis-reporter transcription, actives raise or lower the signal
Outline: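 Fluorescent reporter fragments separated by capillary electrophoresis gave the signal; mRNA came from HepG2 cells transfected with cis-element reporters and treated 24 h. Curves fitted bidirectionally relative to DMSO controls.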

[3] = ATG_FoxO_CIS: Attagene CIS-FACTORIAL HepG2 Assay for human Forkhead box O (FoxO) (AID 2282943); conditions: HepG2 Attagene cis-reporter, FoxO element, mRNA; actives raise or lower the signal
Outline: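 HepG2, transient MRTU transfection (cis element, endogenous TFs). Dose 24 h. TriZol RNA → oligo(dT) RT → PCR → 6-FAM primer extension → HpaI cut → CE. Gain/loss vs DMSO.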

[4] = ATG_GRE_CIS: Attagene CIS-FACTORIAL HepG2 Assay for human Glucocorticoid Response Elements (GRE) (AID 2282947); conditions: HepG2 GRE cis-reporter, Attagene multiplex mRNA; actives raise or lower the signal
Outline: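 Multiplexed cis-reporter mRNA induction, HepG2, 24 h post-dose. RT-PCR, FAM-labelled, HpaI-digested amplicons by CE. Bidirectional fit vs DMSO.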

[5] = molecular target: X-box-binding protein 1 (Homo sapiens) (UniProt P17861); experiment: ATG_Xbp1_CIS: Attagene CIS-FACTORIAL HepG2 Assay for human X-box Binding Protein 1 (XBP1) (AID 2282972); conditions: HepG2 XBP1 cis-element reporter, Attagene multiplex; actives raise or lower the signal
Outline: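 Multiplexed cis-reporter readout in transfected HepG2 liver cells. Exposure lasted 24 hours. Activity in either direction was fitted against DMSO as negative control and baseline.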

[6] = molecular target: Hepatocyte nuclear factor 4-alpha (Homo sapiens) (UniProt P41235); experiment: ATG_HNF4a_TRANS: Attagene TRANS-FACTORIAL HepG2 Assay for human Hepatocyte Nuclear Factor 4 alpha (HNF4a) (AID 2282982; active means hit-call score of the fitted dose curve at least 0.9, where 1 is the maximum); conditions: HepG2 HNF4a transactivation reporter, mRNA readout
Outline: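 Multiplexed reporter assay: transfected HepG2, 24 h exposure, total RNA → oligo(dT) RT → PCR → 6-FAM extension → HpaI digest → CE fluorescence. DMSO = negative control.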

[7] = ATG_M_06_TRANS: Attagene TRANS-FACTORIAL HepG2 Assay for M06 Transcription Factor (Internal Marker) (AID 2282983; active means hit-call score of the fitted dose curve at least 0.9, where 1 is the maximum;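 further: reporter transcript level by RT-PCR then capillary electrophoresis fluorescence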); conditions: HepG2 Attagene TRANS M06 internal marker reporter
Outline: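 mRNA levels of a reporter transcript, quantified as FAM fluorescence on capillary electrophoresis, served as readout. HepG2 cells expressing exogenous GAL4-chimera reporter constructs were exposed for 24 h. Gain of signal over DMSO was evaluated.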

[8] = molecular target: Nuclear respiratory factor 1 (Homo sapiens) (UniProt Q16656); experiment: ATG_NRF1_CIS: Attagene CIS-FACTORIAL HepG2 Assay for human Nuclear Respiratory Factor 1 (NRF1) Orphan Gene (AID 2282987); conditions: HepG2 NRF1 cis-element reporter, Attagene multiplex; actives raise or lower the signal
Outline: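 Reporter mRNA induction or loss in HepG2 cells after 24 h dosing; cis-regulated reporter constructs report endogenous transcription-factor activity. Quantified by RT-PCR/capillary electrophoresis fluorescence, DMSO-referenced.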

[9] = ATG_NFI_CIS: Attagene CIS-FACTORIAL HepG2 Assay for human Nuclear Factor I (NFI) (AID 2282989); conditions: HepG2 cis-regulatory reporter, NFI response element transcription; actives raise or lower the signal
Outline: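 Read-out: reporter mRNA via RT-PCR plus capillary electrophoresis with fluorescence detection. Transiently transfected HepG2 (endogenous TF activity on cis promoters), 24 h compound exposure; gain or loss of signal fitted against DMSO.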

[10] = molecular target: Nuclear receptor subfamily 1 group I member 2 (Homo sapiens) (UniProt O75469); experiment: ATG_PXR_TRANS: Attagene TRANS-FACTORIAL HepG2 Assay for human Pregnane X Receptor (PXR) (AID 2283008; active means hit-call score of the fitted dose curve at least 0.9, where 1 is the maximum)
Outline: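 HepG2 transfected (FuGene 6) with GAL4-UAS reporter units + PXR-Gal4 chimera; dosed 24 h. Total RNA → oligo(dT) RT → PCR → 6-FAM primer extension → HpaI cut → CE. Gain-of-signal vs DMSO.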

[11] = ATG_PPRE_CIS: Attagene CIS-FACTORIAL HepG2 Assay for human Peroxisome Proliferator-activated Response Element (PPRE) (AID 2282958); conditions: HepG2 PPRE cis-element reporter, Attagene transcription factor profiling; actives raise or lower the signal
Outline: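 DMSO served as negative control and baseline for bidirectional curve fitting. Signal came from PPRE-regulated reporter mRNA in HepG2 cells, measured 24 h post-dosing by RT-PCR, 6-FAM primer extension and capillary electrophoresis.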

[12] = ATG_Sox_CIS: Attagene CIS-FACTORIAL HepG2 Assay for human SRY-box transcription factor (SOX) (AID 2282960); conditions: HepG2 Attagene cis-factorial SOX reporter, mRNA; actives raise or lower the signal
Outline: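 Fluorescence-labelled cDNA fragments from reporter transcripts, sized by CE, give the signal. Cells: HepG2, transiently transfected with cis-regulated reporter units. Exposure 24 h; DMSO negative control; bidirectional curve fitting.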

[13] = ATG_SREBP_CIS: Attagene CIS-FACTORIAL HepG2 Assay for human Sterol Regulatory Element Binding (SREBP) (AID 2282962); conditions: HepG2 Attagene cis-factorial SREBP reporter, mRNA; actives raise or lower the signal
Outline: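 Endogenous factor activity is measured in HepG2 through multiplexed reporter units under cis-element control. Following a 24 h incubation, reporter transcripts are reverse-transcribed, PCR-amplified and sized by capillary electrophoresis; activity is fitted in both directions relative to DMSO.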

[14] = molecular target: Cellular tumor antigen p53 (Homo sapiens) (UniProt P04637); experiment: TOX21_p53_BLA_p3_ratio: Tox21 HCT-116 p53 Agonism Beta-lactamase Assay, Ratio, Phase 3 (AID 2283596; active means hit-call score of the fitted dose curve at least 0.9, where 1 is the maximum)
Outline: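 Cells were seeded at 4000/well, rested 5 h at 37C, then dosed with DMSO compound solutions (217-fold dilution) for 16 h. CCF4-AM substrate was loaded for 2 h at room temperature, and the 460/530 nm emission ratio was fitted for gain of signal versus DMSO.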

[15] = molecular target: Cellular tumor antigen p53 (Homo sapiens) (UniProt P04637); experiment: TOX21_p53_BLA_p5_ratio: Tox21 HCT-116 p53 Agonism Beta-lactamase Assay, Ratio, Phase 5 (AID 2283599; active means hit-call score of the fitted dose curve at least 0.9, where 1 is the maximum)
Outline: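 Beta-lactamase reporter ratio (blue 460 nm over green 530 nm, 405 nm excitation) after 2 h CCF4-AM loading, in HCT-116 cells exposed 16 h at 37 C to compounds pinned at 217-fold dilution. Increases relative to DMSO baseline scored.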

[16] = molecular target: Cellular tumor antigen p53 (Homo sapiens) (UniProt P04637); experiment: TOX21_p53_BLA_p4_ratio: Tox21 HCT-116 p53 Agonism Beta-lactamase Assay, Ratio, Phase 4 (AID 2283601; active means hit-call score of the fitted dose curve at least 0.9, where 1 is the maximum)
Outline: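 Signal is the blue/green (460nm/530nm) ratio of cleaved versus uncleaved CCF4-AM substrate, read after 2 h substrate loading. Cells were HCT116 carrying the p53-responsive beta-lactamase reporter, dosed 16 h at 37C, 5% CO2; CellTiter-Glo measured in parallel.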

[17] = ATG_PBREM_CIS: Attagene CIS-FACTORIAL HepG2 Assay for human Phenobarbital-responsive Enhancer Module (PBREM) (AID 2282955); conditions: HepG2 PBREM cis-reporter, Attagene multiplexed transcription; actives raise or lower the signal
Outline: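 Multiplexed cis-reporter readout in human hepatoma HepG2 cells; PBREM-regulated transcript quantified after 24 h exposure by fluorescent RT-PCR fragment analysis. Signal changes up or down fitted relative to DMSO.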

[18] = molecular target: Peroxisome proliferator-activated receptor gamma (Homo sapiens) (UniProt P37231); experiment: ATG_PPARg_TRANS: Attagene TRANS-FACTORIAL HepG2 Assay for human Peroxisome Proliferator-activated Receptor-gamma (PPARg) (AID 2283007; active means hit-call score of the fitted dose curve at least 0.9, where 1 is the maximum)
Outline: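 Chimeric NR-Gal4 transactivation is measured in transiently transfected HepG2 cells by reporter mRNA induction at 24 h. Detection uses RT-PCR with fluorescent labelling and capillary electrophoresis; DMSO defines baseline.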

[19] = molecular target: Retinoic acid receptor RXR-alpha (Homo sapiens) (UniProt P19793); experiment: ATG_RXRa_TRANS: Attagene TRANS-FACTORIAL HepG2 Assay for human Retinoid X Receptor alpha (RXRa) (AID 2283012; active means hit-call score of the fitted dose curve at least 0.9, where 1 is the maximum)
Outline: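 Chimeric NR-GAL4 trans-activation in HepG2, 24 h treatment; reporter transcripts quantified by fluorescence on capillary electrophoresis, analysed for upward change from DMSO.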

[20] = molecular target: human Retinoid X Receptor beta (RXRb), RXRB (gene 6257) (UniProt P28702); experiment: ATG_RXRb_TRANS: Attagene TRANS-FACTORIAL HepG2 Assay for human Retinoid X Receptor beta (RXRb) (AID 2283013; active means hit-call score of the fitted dose curve at least 0.9, where 1 is the maximum)
Outline: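 After a 24 h incubation with test chemical, transfected HepG2 cells carrying NR-Gal4 fusions and GAL4-UAS reporter transcription units yield RNA whose reporter cDNA is FAM-labelled, HpaI-cut and sized by capillary electrophoresis; increases over DMSO are scored.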

Measured: outcome

Nuclear receptor subfamily 1 group I member 2 (Homo sapiens), sequence (O75469 whole entry, looked up, the tested form may be a part): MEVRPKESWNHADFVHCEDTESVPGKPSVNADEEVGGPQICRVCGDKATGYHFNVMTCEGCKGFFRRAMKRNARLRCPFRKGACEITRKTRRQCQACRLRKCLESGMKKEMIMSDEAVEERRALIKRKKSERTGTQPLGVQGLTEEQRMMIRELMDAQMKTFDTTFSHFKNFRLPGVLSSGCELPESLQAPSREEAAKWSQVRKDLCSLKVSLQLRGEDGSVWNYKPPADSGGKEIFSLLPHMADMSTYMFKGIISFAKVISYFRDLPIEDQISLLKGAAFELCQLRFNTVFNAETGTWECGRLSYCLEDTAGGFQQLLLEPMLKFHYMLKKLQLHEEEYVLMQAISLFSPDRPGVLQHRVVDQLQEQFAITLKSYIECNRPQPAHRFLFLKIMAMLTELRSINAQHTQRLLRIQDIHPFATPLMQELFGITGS
Nuclear respiratory factor 1 (Homo sapiens), sequence (Q16656 whole entry, looked up): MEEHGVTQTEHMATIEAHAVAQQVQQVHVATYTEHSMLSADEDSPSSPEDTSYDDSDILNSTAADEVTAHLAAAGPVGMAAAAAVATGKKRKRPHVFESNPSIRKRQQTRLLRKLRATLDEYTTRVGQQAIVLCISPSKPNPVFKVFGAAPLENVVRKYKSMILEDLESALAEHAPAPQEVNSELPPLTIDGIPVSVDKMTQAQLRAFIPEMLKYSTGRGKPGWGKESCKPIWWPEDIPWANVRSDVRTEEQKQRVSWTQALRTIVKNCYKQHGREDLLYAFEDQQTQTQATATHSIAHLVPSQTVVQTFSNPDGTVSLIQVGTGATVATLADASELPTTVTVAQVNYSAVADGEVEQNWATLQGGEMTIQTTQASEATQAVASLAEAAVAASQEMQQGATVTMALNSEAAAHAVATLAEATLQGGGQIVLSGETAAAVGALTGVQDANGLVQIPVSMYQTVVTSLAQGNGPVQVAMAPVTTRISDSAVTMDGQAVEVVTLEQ
human Retinoid X Receptor beta (RXRb), RXRB (gene 6257), sequence (P28702 whole entry, looked up, the tested form may be a part): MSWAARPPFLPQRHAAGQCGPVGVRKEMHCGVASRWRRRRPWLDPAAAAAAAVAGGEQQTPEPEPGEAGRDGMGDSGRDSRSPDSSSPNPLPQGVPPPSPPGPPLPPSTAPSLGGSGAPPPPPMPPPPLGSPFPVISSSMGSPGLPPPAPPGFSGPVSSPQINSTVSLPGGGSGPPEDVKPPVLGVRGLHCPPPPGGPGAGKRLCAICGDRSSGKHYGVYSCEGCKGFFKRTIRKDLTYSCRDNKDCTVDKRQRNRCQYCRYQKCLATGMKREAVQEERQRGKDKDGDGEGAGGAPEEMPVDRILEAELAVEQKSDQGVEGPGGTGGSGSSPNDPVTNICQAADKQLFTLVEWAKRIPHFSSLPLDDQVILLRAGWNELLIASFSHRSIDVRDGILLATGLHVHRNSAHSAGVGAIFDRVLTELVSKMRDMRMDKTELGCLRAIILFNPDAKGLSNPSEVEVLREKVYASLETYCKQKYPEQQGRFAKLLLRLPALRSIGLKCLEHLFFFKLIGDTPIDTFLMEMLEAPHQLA
X-box-binding protein 1 (Homo sapiens), sequence (P17861 whole entry, looked up): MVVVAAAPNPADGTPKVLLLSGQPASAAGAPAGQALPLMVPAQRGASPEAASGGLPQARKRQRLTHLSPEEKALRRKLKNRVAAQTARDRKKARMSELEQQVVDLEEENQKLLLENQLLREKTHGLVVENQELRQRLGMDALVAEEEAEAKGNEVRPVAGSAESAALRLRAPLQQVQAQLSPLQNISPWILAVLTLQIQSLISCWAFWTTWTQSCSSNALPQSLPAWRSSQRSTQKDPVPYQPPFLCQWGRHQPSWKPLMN
Hepatocyte nuclear factor 4-alpha (Homo sapiens), sequence (P41235 whole entry, looked up): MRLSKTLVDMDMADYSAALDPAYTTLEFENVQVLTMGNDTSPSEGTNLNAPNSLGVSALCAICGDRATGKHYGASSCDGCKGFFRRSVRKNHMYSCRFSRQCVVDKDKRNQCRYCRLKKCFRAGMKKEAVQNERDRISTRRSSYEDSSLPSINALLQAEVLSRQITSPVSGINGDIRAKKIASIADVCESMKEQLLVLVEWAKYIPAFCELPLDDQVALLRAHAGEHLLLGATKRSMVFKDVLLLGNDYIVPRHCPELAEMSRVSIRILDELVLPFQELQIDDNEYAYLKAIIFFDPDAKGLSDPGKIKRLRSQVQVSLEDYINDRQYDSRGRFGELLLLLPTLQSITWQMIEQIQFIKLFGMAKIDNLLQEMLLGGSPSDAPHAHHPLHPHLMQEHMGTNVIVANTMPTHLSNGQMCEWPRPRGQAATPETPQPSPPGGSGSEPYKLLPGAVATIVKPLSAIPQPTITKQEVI
Cellular tumor antigen p53 (Homo sapiens), sequence (P04637 whole entry, looked up): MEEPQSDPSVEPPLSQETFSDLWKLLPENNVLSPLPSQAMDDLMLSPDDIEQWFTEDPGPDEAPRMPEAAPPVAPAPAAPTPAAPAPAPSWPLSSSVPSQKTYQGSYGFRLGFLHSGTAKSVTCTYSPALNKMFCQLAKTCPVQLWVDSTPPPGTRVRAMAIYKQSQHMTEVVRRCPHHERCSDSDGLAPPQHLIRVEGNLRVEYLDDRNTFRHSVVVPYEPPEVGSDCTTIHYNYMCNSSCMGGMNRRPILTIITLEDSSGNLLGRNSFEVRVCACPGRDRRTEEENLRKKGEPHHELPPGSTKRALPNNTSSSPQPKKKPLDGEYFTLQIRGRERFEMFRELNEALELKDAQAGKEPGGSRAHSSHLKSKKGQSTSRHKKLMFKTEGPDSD
Retinoic acid receptor RXR-alpha (Homo sapiens), sequence (P19793 whole entry, looked up, the tested form may be a part): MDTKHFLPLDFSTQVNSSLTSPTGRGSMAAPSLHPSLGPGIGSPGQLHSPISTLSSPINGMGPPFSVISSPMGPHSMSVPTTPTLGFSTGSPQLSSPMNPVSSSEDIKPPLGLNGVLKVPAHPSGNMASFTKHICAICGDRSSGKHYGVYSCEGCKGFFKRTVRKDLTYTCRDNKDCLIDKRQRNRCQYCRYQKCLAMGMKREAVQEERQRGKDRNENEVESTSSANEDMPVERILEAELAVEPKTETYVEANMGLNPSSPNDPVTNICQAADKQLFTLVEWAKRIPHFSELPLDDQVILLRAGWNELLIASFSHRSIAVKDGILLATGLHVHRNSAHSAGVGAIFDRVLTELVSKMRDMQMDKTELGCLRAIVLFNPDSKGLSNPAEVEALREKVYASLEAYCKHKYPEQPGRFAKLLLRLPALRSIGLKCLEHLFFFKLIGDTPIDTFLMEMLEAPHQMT
Peroxisome proliferator-activated receptor gamma (Homo sapiens), sequence (P37231 whole entry, looked up, the tested form may be a part): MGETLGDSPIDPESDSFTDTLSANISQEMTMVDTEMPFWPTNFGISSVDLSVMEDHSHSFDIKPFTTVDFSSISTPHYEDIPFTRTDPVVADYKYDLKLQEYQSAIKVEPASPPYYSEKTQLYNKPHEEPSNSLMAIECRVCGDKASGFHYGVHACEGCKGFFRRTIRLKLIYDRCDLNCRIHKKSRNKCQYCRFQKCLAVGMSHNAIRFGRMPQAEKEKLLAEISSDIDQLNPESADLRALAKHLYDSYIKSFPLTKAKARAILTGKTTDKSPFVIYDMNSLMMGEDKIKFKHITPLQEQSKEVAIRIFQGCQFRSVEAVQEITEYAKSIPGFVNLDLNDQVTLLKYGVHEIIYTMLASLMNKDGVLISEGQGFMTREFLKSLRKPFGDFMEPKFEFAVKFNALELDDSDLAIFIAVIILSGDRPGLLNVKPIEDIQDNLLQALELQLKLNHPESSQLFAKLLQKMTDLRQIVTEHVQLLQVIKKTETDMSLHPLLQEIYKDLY

CN1C(=O)CCS(=O)(=O)C1c1ccc(Cl)cc1 (configuration not stated)
inactive: [1] | [2] | [3] | [4] | [5] | [6] | [7] | [8] | [9] | [10]

CCCCNP(N)(N)=S
inactive: [1] | [3] | [4] | [11] | [12] | [13] | [8] | [9] | [14] | [15] | [16]

O=C(CCN1CC1)OCC(CO)(COC(=O)CCN1CC1)COC(=O)CCN1CC1
not listed: [2] | [3] | [5] | [8] | [10] | [11]
inactive: all other assays above

ClCCCCCCCl
inactive: [4] | [17] | [12] | [13] | [5] | [7] | [9] | [20]

CCC(C)(C)O
not listed: [12] | [14] | [15] | [16] | [18] | [19] | [20]
inactive: all other assays above

CC=Cc1ccc2c(c1)OCO2
not listed: [4] | [7] | [8] | [11]
inactive: all other assays above
